Screens: PubChem, National Center for Advancing Translational Sciences (NCATS)
ClpP mod – qHTS Assay for Activators of ClpP | purified B. subtilis ClpP, FRET peptide cleavage, 20 min | Potency, µM (doses to about 57.5 µM) | ATP-dependent Clp protease proteolytic subunit (Bacillus subtilis (strain 168)), P80244 | AID 651965, 2013 | hit rate 1.9% among 340,000; active = well fitted falling curve with a large enough effect; inconclusive = small, poorly fitted or top-dose-only effect; inactive = no such curve, though single readings can be large or run the other way; note: the source files actives as falling curves though it sought activators and does not explain the sign; nearly all actives have a fitted effect of over 65% in size
Target sequence (P80244 whole entry, looked up): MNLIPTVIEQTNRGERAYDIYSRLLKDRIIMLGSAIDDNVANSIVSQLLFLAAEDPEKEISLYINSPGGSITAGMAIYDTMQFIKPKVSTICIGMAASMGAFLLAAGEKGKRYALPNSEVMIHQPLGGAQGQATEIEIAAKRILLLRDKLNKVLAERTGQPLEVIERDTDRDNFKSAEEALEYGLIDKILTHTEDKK
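Purified B. subtilis ClpP, 10 microg/mL final in Tris/HCl pH8 with KCl, BSA, glycerol and Tween-20, cleaved an Abz/nitrotyrosine-quenched decapeptide. Fluorescence (ex 320, em 430) was read at 0 and 20 min at room temperature. Delta was normalized to 5.8 microM ADEP and DMSO/no-enzyme controls.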
MBNL1-CUG inh – MBNL1-poly(CUG) RNA binding inhibition | Q9NR56 | TR-FRET MBNL1-His/biotin-(CUG)12 binding, 665/545 ratio | Potency, µM (highest dose often 57.5 µM), usual class: inhibitors | hit rate 0.036% among 280,000; active = well fitted inhibition curve with a large enough effect in the signal ratio, with a control signal flat, not every such curve was filed as active; inconclusive = small, poorly fitted or top-dose-only effect, or effect the other way, or a change in a side signal; inactive = no such curve, though single readings can be large or run the other way; the % refers to the signal ratio
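TR-FRET between His-tagged MBNL1 and biotin-(CUG)12 RNA, detected with Tb anti-His antibody (0.055 ng/ul) and streptavidin-XL665 (5 nM), 60 min at room temperature. Compounds titrated 92 nM to 58 uM; 665/545 nm ratio normalized to buffer and complex controls.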
Glioma ERSR ind – inducers of ER stress response in human glioma cells | U87-MG GRP78 promoter luciferase reporter, 16 h | Potency, µM, hits mostly activators | hit rate 0.02% among 420,000 | AID 602332; note: series mostly up to about 76 µM; nearly all actives have a fitted effect of over 35% in size
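ERSR induction read as luciferase luminescence (Bright-Glo, 10 min at room temperature) in stably transfected human U87-MG glioma cells exposed to compounds for 16 h, using GRP78 as sensor.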
A-T KAP1 phos – candidate therapy for ataxia-telangiectasia; F2112 A-T fibroblasts, KAP-1 phosphorylation AlphaLISA; neocarzinostatin DNA damage 30 min before lysis; Potency, µM (titrated, usually from 57.5 µM), hits mostly activators; hit rate 0.19% among 320,000; note: nearly all actives have a fitted effect of over 45% in size
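hTERT-immortalized A-T patient fibroblasts (F2112), 500 cells/well in OPTI-MEM, 1% FBS, got compounds for 60 min, then NCS for 30 min at 37C. Lysates were then assayed for phospho-KAP-1 by AlphaLISA (anti-pKAP1 donor, anti-KAP1 acceptor beads), 6 hr at 25C.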
Mito fusion yeast – mitochondrial division inhibition or fusion activation; S. cerevisiae fusion-defective mutant growth rescue, CellTiterGlo 48 h; Potency, µM (top dose mostly 46.1 µM), actives largely listed as activators; hit rate 0.23% among 320,000; AID 485298; note: nearly all actives have a fitted effect of over 45% in size
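Temperature-sensitive fusion-defective S. cerevisiae (e.g. fzo1-1, mgm1-5) were grown with compound in YPEG medium (3% ethanol, 3% glycerol) for 48 hours at 37C. Growth rescue was measured as viability by CellTiterGlo luminescence after 10 minutes at ambient.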
TCR activator – activates T cell receptor signaling; primary human leukocytes, anti-CD3, IL-2 HTRF, 48 h; Potency, µM (highest dose often 9.22 µM), actives largely listed as activators; 330,000 tested, under 10 active; AID 504894
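1) Mix primary human leukocytes, a-CD3 beads and compound. 2) Incubate 48 hr. 3) Add HTRF IL-2 reagents (a-IL-2-K, a-IL-2-d2).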
Numbers stand for hits; n = inactive; u = inconclusive; x = not tested or not shown; ! = not confirmed by another sample. This is a sample that favours compounds with a hit; in the whole collection about 1.8% have one here. Unless noted, calls come from the whole dose curve; as a rule, active = well fitted curve in the direction sought with a large enough effect; inconclusive = small, poorly fitted or top-dose-only effect, or another doubt; inactive = no such curve, though single readings can be large; an effect the other way counts as inactive or inconclusive.

SMILES | ClpP mod | MBNL1-CUG inh | Glioma ERSR ind | A-T KAP1 phos | Mito fusion yeast | TCR activator
COc1cc(-c2nc(-c3ccccc3)c(-c3cccs3)[nH]2)cc(OC)c1O | 28.2µM | n | n | n | n | n
CCC1CN(CCNC(=O)c2cc3ccccc3oc2=O)Cc2cc(OC)ccc2O1 (configuration not stated) | x | x | n | x | x | x
CCN(CC)C(=O)Oc1ccc(Br)cc1C(=O)Nc1ccc(F)cc1F | 31.6µM | n | n | n | n | n
CCCCCCn1c(=O)c(Cc2ccccc2)c(O)c2ccccc21 | x | n | n | n | n | n
Cc1ccc2nc(-c3ccc(NC(=O)CN(c4ccccc4C)S(C)(=O)=O)cc3)sc2c1 | 25.1µM | n | n | n | n | n
COC(=O)c1c(C#N)c(N)nc2c1CCCC2 | 28.2µM | n | n | n | n | n
CCc1nc(N2CCCC(C)C2)c2oc3ccccc3c2n1 (configuration not stated) | u | n | n | 39.8µM | n | n
O=C(CN(c1ccccc1)S(=O)(=O)c1ccccc1)Nc1ccccc1C(=O)NCc1ccco1 | u | n | n | n | n | n
COc1ccc(-c2[nH]c(-c3ccc(O)cc3)nc2-c2ccccc2)cc1 | 7.9µM | x | n | x | x | x
CC(=O)Oc1ccc2oc(C)c(C(=O)N3CCOCC3)c2c1 | n | n | n | n | n | n
COc1ccc(-n2c(CNC(=O)c3c(-c4ccccc4)noc3C)nnc2SC)cc1 | x | x | n | x | x | x
Cc1cc([C@](C)(N)C(=O)O)ccc1P(=O)(O)O | x | x | n | x | x | x
Clc1ccc2oc(-c3ccccc3)nc2c1 | n | n | n | n | n | n
COc1ccc(S(=O)(=O)N2CCN(C(=S)Nc3ccc(S(N)(=O)=O)cc3)CC2)cc1 | 18µM | n | n | n | n | n
Cc1cc(NC(=O)COC(=O)c2ccccc2NCCO)no1 | 15.8µM | x | n | n | x | n
O=C(COC(=O)C1=NN(c2ccccc2)C(=O)CC1)NCc1ccccc1Cl | 28µM | x | n | n | n | n
Cc1ccc(C(c2c(NC(=O)c3ccco3)sc(C)c2C)N2CCOCC2)cc1 (configuration not stated) | n | x | n | x | x | x
CCOC(=O)c1sc(C)c2c1NC(C)(c1ccccc1)NC2=O (configuration not stated) | 31.6µM | n | n | n | n | n
CN(C)c1ccc(/C=C/c2ccnc3ccccc23)cc1 | n | x | n | x | x | x
Cc1ccc2nc(CNC(=O)c3cc(NC(=O)c4ccccc4)cc4ncn(C5CCCC5)c34)cn2c1 | x | x | n | x | x | x
Fc1ccc(CN2CC[C@H]3C=CCc4cccc(c43)C2)cc1 | n | x | n | u | n | n
Cc1ccc2nc(-c3cccc(Br)c3)cc(C(=O)NCC3CCCO3)c2c1 (configuration not stated) | 14µM | n | n | n | n | n
CC(=O)N1CC(=O)N=C1SCC(=O)Nc1nc(C)c(-c2ccccc2)s1 | 20µM | n | u | n | n | n
Cc1ccn2c(NC3CCCCC3)c(-c3cccc(-c4cccc(Cl)c4)c3)nc2c1 | n | x | n | 25.1µM | n | n
CC(=O)c1cccc(NC(=S)NC2CCCCC2)c1 | 14µM | n | n | n | n | n
SMILES | ClpP mod | MBNL1-CUG inh | Glioma ERSR ind | A-T KAP1 phos | Mito fusion yeast | TCR activator
O=C(Nc1ccc(F)cc1F)c1cc2nc3c(c(C(F)(F)F)n2n1)CCCC3 | n | n | n | n | n | n
Oc1ccc(COC2CCN(Cc3ccccc3)C2)c2cccnc12 (configuration not stated) | x | x | x | n | n | x
Cc1ccc(-n2nc(CO)c(C(=O)NCc3cccs3)n2)cc1 | u | x | n | x | x | x
N#Cc1nc(-c2ccco2)oc1NCc1ccc(F)cc1 | 8.9µM | n | n | n | n | n
O=C(Nc1ccc(F)cc1F)c1cc2n(n1)C(C(F)(F)F)C1CCCCC1N2 (configuration not stated) | 28µM | n | n | n | n | n
O=C(c1nc2nc(-c3ccccc3)cc(C(F)(F)F)n2n1)N1CCOCC1 | 28µM | u | n | n | n | n
